Source: PubChem BioAssay AID1159580 (chemical genetic matrix, 2015)
Out of some 5,500 compounds screened, about 2,000 (36%) were called active. Not shown: some 18% with an inconclusive outcome. No stated cut-off is given here; in the data, active means normalized growth mostly below about 0.91 (no sharp cut-off); inconclusive means no clear call, values can overlap the other calls; inactive means mostly above about 0.92. The list shows a part of the results.

Assay: chemical genetic growth profiling, strain panel (AID 1159580);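 further: tested at 20 µM; growth read once vehicle control cultures reached saturation at 30 °C; 1 = growth at the plate median or of vehicle wells; lower values mean less growth of the strain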
Details: growth OD

Measured: normalized growth

CCn1cc(C(=O)O)c(=O)c2cc(F)c(N3CCNCC3)nc21
inactive: S. cerevisiae deletion strains, locus YJR066W, strain TOR1, hits give low values 0.976 | S. cerevisiae deletion strains, locus YJR075W, strain HOC1, hits give low values 1.01 | S. cerevisiae deletion strains, locus YKL009W, strain mrt4, hits give low values 1.01 | S. cerevisiae deletion strains, locus YKL068W, hits give low values 1.01 | S. cerevisiae deletion strains, locus YKL085W, strain MDH1 (second series), hits give low values 1.01 | S. cerevisiae deletion strains, locus YKL085W, strain MDH1, hits give low values 1.01 | S. cerevisiae deletion strains, locus YKL160W, strain elf1, hits give low values 1 | S. cerevisiae deletion strains, locus YKL190W, strain CNB1, hits give low values 1.02 | S. cerevisiae deletion strains, locus YKR001C, strain vps1, hits give low values 1.02 | S. cerevisiae deletion strains, locus YKR026C, strain gcn3, hits give low values 0.989 | S. cerevisiae deletion strains, locus YKR091W, strain srl3, hits give low values 0.983 | S. cerevisiae deletion strains, locus YLL001W, strain dnm1, hits give low values 0.991 | S. cerevisiae deletion strains, locus YLL026W, hits give low values 0.992 | S. cerevisiae deletion strains, locus YLL041C, strain sdh2, hits give low values 0.964 | S. cerevisiae deletion strains, locus YLR027C, strain aat2, hits give low values 0.989 | S. cerevisiae deletion strains, locus YLR039C, strain RIC1, hits give low values 1.01 | S. cerevisiae deletion strains, locus YLR058C, strain SHM2, hits give low values 1.02 | S. cerevisiae deletion strains, locus YLR102C, strain apc9, hits give low values 1.01 | S. cerevisiae deletion strains, locus YLR113W, strain HOG1, hits give low values 1.08 | S. cerevisiae deletion strains, locus YLR221C, strain rsa3, hits give low values 0.984 | S. cerevisiae deletion strains, locus YLR258W, strain gsy2, hits give low values 0.987 | S. cerevisiae deletion strains, locus YLR262C, strain YPT6 (second series), hits give low values 0.945 | S. cerevisiae deletion strains, locus YLR262C, strain YPT6, hits give low values 1.03 | S. cerevisiae deletion strains, locus YLR268W, strain sec22, hits give low values 1.01 | S. cerevisiae deletion strains, locus YLR320W, strain mms22, hits give low values 0.999 | S. cerevisiae deletion strains, locus YLR330W, strain CHS5, hits give low values 1.01 | S. cerevisiae deletion strains, locus YLR342W, strain FKS1 (second series), hits give low values 1.03 | S. cerevisiae deletion strains, locus YLR342W, strain FKS1, hits give low values 0.981 | S. cerevisiae deletion strains, locus YLR357W, strain rsc2, hits give low values 0.897 | S. cerevisiae deletion strains, locus YLR370C, strain arc18, hits give low values 0.975 | S. cerevisiae deletion strains, locus YLR371W, strain rom2, hits give low values 1.02 | S. cerevisiae deletion strains, locus YLR384C, strain iki3, hits give low values 0.983 | S. cerevisiae deletion strains, locus YLR418C, strain cdc73, hits give low values 1.01 | S. cerevisiae deletion strains, locus YML016C, strain PPZ1, hits give low values 1.01 | S. cerevisiae deletion strains, locus YML032C, strain rad52, hits give low values 1.02 | S. cerevisiae deletion strains, locus YML120C, strain ndi1, hits give low values 0.983 | S. cerevisiae deletion strains, locus YML124C, strain tub3, hits give low values 1.01 | S. cerevisiae deletion strains, locus YMR058W, strain fet3, hits give low values 0.982 | S. cerevisiae deletion strains, locus YMR078C, strain ctf18, hits give low values 1 | S. cerevisiae deletion strains, locus YMR125W, strain sto1, hits give low values 0.973 | S. cerevisiae deletion strains, locus YMR129W, hits give low values 0.981 | S. cerevisiae deletion strains, locus YMR205C, strain PFK2, hits give low values 1.01 | S. cerevisiae deletion strains, locus YMR223W, strain ubp8, hits give low values 1.02 | S. cerevisiae deletion strains, locus YMR231W, strain pep5, hits give low values 0.991 | S. cerevisiae deletion strains, locus YMR307W, strain GAS1, hits give low values 1.02 | S. cerevisiae deletion strains, locus YNL067W, strain RPL9B, hits give low values 1 | S. cerevisiae deletion strains, locus YNL071W, strain lat1, hits give low values 0.968 | S. cerevisiae deletion strains, locus YNL153C, strain GIM3, hits give low values 0.99 | S. cerevisiae deletion strains, locus YNL183C, strain NPR1, hits give low values 0.982 | S. cerevisiae deletion strains, locus YNL209W, strain ssb2, hits give low values 0.971 | S. cerevisiae deletion strains, locus YNL233W, strain BNI4, hits give low values 0.978 | S. cerevisiae deletion strains, locus YNL248C, strain rpa49, hits give low values 0.989 | S. cerevisiae deletion strains, locus YNL250W, strain rad50, hits give low values 1.03 | S. cerevisiae deletion strains, locus YNL271C, strain bni1, hits give low values 1.02 | S. cerevisiae deletion strains, locus YNL298W, strain CLA4, hits give low values 1.01 | S. cerevisiae deletion strains, locus YNL307C, strain MCK1, hits give low values 1.02 | S. cerevisiae deletion strains, locus YNL322C, strain KRE1 (second series), hits give low values 0.976 | S. cerevisiae deletion strains, locus YNR049C, strain mso1, hits give low values 0.981 | S. cerevisiae deletion strains, locus YNR052C, strain pop2, hits give low values 1.02 | S. cerevisiae deletion strains, locus YOL006C, strain TOP1, hits give low values 1.02 | S. cerevisiae deletion strains, locus YOL012C, strain htz1 1.02 | S. cerevisiae deletion strains, locus YOL147C, strain pex11, hits give low values 1.02 | S. cerevisiae deletion strains, locus YOR001W, strain rrp6, hits give low values 0.987 | S. cerevisiae deletion strains, locus YOR061W, strain CKA2, hits give low values 1.02 | S. cerevisiae deletion strains, locus YOR069W, strain VPS5, hits give low values 1.01 | S. cerevisiae deletion strains, locus YOR070C, strain gyp1, hits give low values 0.993 | S. cerevisiae deletion strains, locus YOR080W, strain dia2, hits give low values 0.993 | S. cerevisiae deletion strains, locus YOR083W, strain WHI5, hits give low values 0.99 | S. cerevisiae deletion strains, locus YOR106W, strain vam3, hits give low values 0.988 | S. cerevisiae deletion strains, locus YOR136W, strain idh2, hits give low values 1.01 | S. cerevisiae deletion strains, locus YOR144C, strain elg1, hits give low values 1.01 | S. cerevisiae deletion strains, locus YOR184W, strain ser1, hits give low values 1.02 | S. cerevisiae deletion strains, locus YOR231W, strain MKK1, hits give low values 1.05 | S. cerevisiae deletion strains, locus YOR265W, strain rbl2, hits give low values 0.986 | S. cerevisiae deletion strains, locus YOR270C, strain vph1, hits give low values 0.991 | S. cerevisiae deletion strains, locus YOR290C, strain snf2, hits give low values 0.961 | S. cerevisiae deletion strains, locus YOR316C, strain cot1, hits give low values 1.02 | S. cerevisiae deletion strains, locus YPL051W, strain arl3, hits give low values 0.994 | S. cerevisiae deletion strains, locus YPL078C, strain atp4, hits give low values 0.984 | S. cerevisiae deletion strains, locus YPL106C, strain sse1, hits give low values 0.947 | S. cerevisiae deletion strains, locus YPL240C, strain hsp82, hits give low values 0.977 | S. cerevisiae deletion strains, locus YPL241C, strain CIN2, hits give low values 1.01 | S. cerevisiae deletion strains, locus YPL256C, strain CLN2, hits give low values 1.04 | S. cerevisiae deletion strains, locus YPR119W, strain clb2, hits give low values 1.01 | S. cerevisiae deletion strains, locus YPR141C, strain kar3, hits give low values 1.01 | S. cerevisiae deletion strains, locus YPR163C, strain tif3, hits give low values 1.03 | S. cerevisiae deletion strains, locus YPR167C, strain met16, hits give low values 1.01 | S. cerevisiae deletion strains, strain wtn01, hits give low values 1.01 | S. cerevisiae strains, strain wild type, hits give low values 1.02
